Screening results as filed in PubChem BioAssay.
tim10-1 inh: growth inhibitors of tim10-1 mutant yeast; S. cerevisiae tim10-1 ts strain growth, BacTiter-Glo, 24 h; inhibition, % at 20 µM; hit rate 2.2% among 330,000; AID 463190;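 active = inhibition of at least 40%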;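 note: mutant grown at 25 °C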
MPTP block: blocks calcium-induced mitochondrial swelling | hit rate 1.4% among 360,000 | inhibition, % at 10 µM | isolated mouse mitochondria, Ca2+ swelling absorbance, 30 min;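 active = inhibition of 50% or more, scaled per plate between neutral and stimulator controls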
Mdm2 MdmX PPI: inhibitors of human Mdm2/MdmX interaction. SaOS-2 split-luciferase Mdm2/MdmX complementation, luminescence. inhibition, % at 8 µM. hit rate 3% among 330,000;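 active = inhibition of at least 50% at 8 µM in the primary screen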
tim23-1 inh: growth inhibitors of tim23-1 mutant yeast; S. cerevisiae tim23-1 growth, BacTiter-Glo luminescence, 24 h; inhibition, % at 20 µM; hit rate 1.3% among 330,000; AID 463212;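 active = growth inhibition of the mutant yeast at or above 50%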;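 note: temperature-sensitive mutant grown at 25 °C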
TIM10 inh: TIM10 yeast growth inhibition; AID 463195; hit rate 1.4% among 330,000; inhibition, % at 10 µM; S. cerevisiae TIM10 strain growth, BacTiter-Glo luminescence, 24 h;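 active = inhibition of 40% or more at the single tested concentration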;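 note: wild-type TIM10 isogenic control strain grown at permissive 25 °C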
tim23-1 conf: tim23-1 yeast growth inhibition, confirmed | shares compounds with tim23-1 inh | S. cerevisiae tim23-1 growth, BacTiter-Glo luminescence, 24 h | inhibition, % at 20 µM | hit rate 83% among 4,400 | AID 463218;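 active = inhibition above about 39% in either of two replicate wells at 20 µM, limit read from the data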;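 note: temperature-sensitive tim23-1 mutant grown at 25 °C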
Numbers stand for hits; . = inactive; / = no result shown. Most compounds without a hit are left out; they make up all but 6.3% or so of the library.

SMILES	tim10-1 inh	MPTP block	Mdm2 MdmX PPI	tim23-1 inh	TIM10 inh	tim23-1 conf
O=C1OCCN1C(=O)[C@H]1[C@H](c2ccc(F)cc2)C(c2ccc(F)cc2)=NN1c1ccccc1	.	.	.	.	.	/
CCN1CCC(O)(/C=C/c2ccc(C(C)C)cc2)C(C(=O)/C=C/c2ccc(C(C)C)cc2)C1 (centres undefined)	/	.	/	/	/	/
O=C1C=C(O)CC2(CCCCC2)C1	/	.	/	/	/	/
Cc1cc(C)c(NC(=O)C2C(=O)Nc3ccccc3C(=O)N2C(C)(C)C)c(C)c1 (centres undefined)	/	.	/	/	/	/
CN1CCN(C(=O)C2Cc3c(-c4ccc5c(c4)OCO5)ccnc3O2)CC1 (centres undefined)	/	.	/	/	/	/
COc1ccc2nc(NC(=O)c3ccco3)sc2c1	.	.	.	51.6	.	.
Cc1ccc(C2=Nc3ccccc3N(C(=O)c3ccccc3)C(C)C2)cc1 (centres undefined)	.	.	.	52	.	41
O=C1NC(=O)c2cc([N+](=O)[O-])cc3cccc1c23	.	.	.	62	.	49
CC12CC3(C)CC(C)(C1)CC(C(=O)NC1=NCCS1)(C2)C3	.	.	.	52.3	.	40.2
O=C(Nc1ccc(N2CCOCC2)c(Cl)c1)c1ccc([N+](=O)[O-])o1	/	.	/	/	/	/
COc1cccc2sc(N(CCN(C)C)C(=O)c3ccc4c(c3)CCCC4)nc12	.	.	.	.	.	/
C/C(=N\NC(=O)c1cccnc1)c1cccc([N+](=O)[O-])c1	.	.	.	.	.	/
CC(C)Nc1ncnc2c1ncn2[C@H]1CN(Cc2cccnc2)C[C@@H](CO)O1	/	.	/	/	/	/
O=C1OCCN1C(=O)[C@H]1[C@H](c2ccc(F)cc2)C(c2ccccc2)=NN1c1ccccc1	.	.	.	72	.	.
Oc1ccc(-c2nc3ccccc3s2)cc1	.	.	.	69	.	64
CCc1ccc(C2CC(=O)NC(SCC(=O)OC(C)C)=C2C#N)cc1 (centres undefined)	.	.	.	55.1	.	57.4
CCOC(=O)c1cc(C#N)c(SC)nc1C	.	.	.	.	.	/
C#C[C@]1(O)CC[C@H]2[C@@H]3CCC4=Cc5oncc5C[C@]4(C)[C@H]3CC[C@@]21C	.	/	.	50	.	50
CC1=C(C(=O)OC(C)C)C(c2cncc(-c3ccc(F)cc3)c2)C(C#N)=C(N)O1 (centres undefined)	.	.	.	50.4	.	.
Cc1cccc(C2=NN(c3ccc(Br)cc3)[C@@H](C(=O)N3CCOC3=O)[C@@H]2C)c1	.	.	.	51	.	.
N=c1sccn1CC(=O)Nc1cc(Cl)ccc1Oc1ccccc1	.	.	.	66	.	.
COC(=O)N/N=C(\CCC(=O)O)c1cccs1	.	.	.	.	.	/
C=CCN=c1scc(-c2ccco2)n1/N=C/c1ccc(O)c(O)c1O	.	.	.	64.0	.	61.7
CCc1nnc(NC(=O)c2ccc(-c3ccc(C(C)=O)cc3)o2)s1	.	.	.	.	.	/
COc1ccc(NC(=O)c2cc(-c3cc(F)ccc3OC)n[nH]2)cn1	/	.	/	/	/	/
SMILES	tim10-1 inh	MPTP block	Mdm2 MdmX PPI	tim23-1 inh	TIM10 inh	tim23-1 conf
CCCc1c(C(=O)N/N=C(\C)c2ccc3c(c2)OCO3)nnn1-c1nonc1N	/	.	/	/	/	/
COc1ccc(C2/C=C\CN(C(=O)c3ccccc3)CC(=O)N2Cc2cccc(F)c2)cc1 (centres undefined)	.	.	.	58.8	.	42.2
O=C(Nc1cc(-c2ccccc2)[nH]n1)c1ccccc1F	.	.	.	50.9	.	41.0
CCc1ccc(CN(C)Cc2c(C(=O)N3CCOCC3)nc3c(C)cccn23)nc1	/	.	/	/	/	/
COc1ccc(CNC(=O)Cc2csc(Nc3nc(=S)[nH]c4ccccc34)n2)cc1	.	.	.	.	.	/
O=c1cc(-c2cccc(Br)c2)nc(-c2ccccc2F)o1	.	.	.	63	.	57
COc1ccc(Nc2cc(C)c3ccc(O)cc3n2)cc1	.	.	.	51.4	.	.
O=C1c2ccccc2C(=O)N1c1nc(-c2cccs2)cs1	.	.	.	76.8	.	40.6
O=C(NC(=S)Nc1ccccc1N1CCCC1)c1cccs1	.	.	.	.	.	/
COc1ccc(OC)c(C(=O)c2coc3cc(Br)c(O)c(Br)c23)c1	.	.	.	58	.	46
O=C(Nc1cc(-c2ccccc2)[nH]n1)c1ccccc1	.	.	.	52.0	.	56.2
C[C@H]1CN([C@@H](C)CO)S(=O)(=O)c2ccc(C#Cc3ccccn3)cc2O[C@@H]1CN(C)C(=O)C1CC1	/	.	/	/	/	/
CCCCSC1=C(C#N)C(c2ccccc2C)CC(=O)N1 (centres undefined)	.	.	.	51	.	52
Cn1cc(C(=O)c2ccc(Cl)cc2)cc1-c1nc2ccccc2n1C	.	.	.	64	.	48
O=C(NC(=S)Nc1ccc(F)c(Cl)c1)C1CC1	.	.	.	54.1	.	.
Oc1c(Cl)cc(Cl)cc1C=Nc1ccccc1N1CCCC1	.	/	.	57	.	54
O=C1c2ccccc2C(=O)C12OC(c1ccccc1)C1(C(=O)c3ccccc3C1=O)C2c1ccc([N+](=O)[O-])cc1 (centres undefined)	.	.	.	.	.	/
Cc1nc2scc(C)n2c(=O)c1S(=O)(=O)Nc1ccc(N2CCOCC2)cc1	.	.	.	71	.	47
CC(C)CN1C(=O)c2ccc(NC(=O)c3ccco3)cc2C1=O	.	.	.	52.4	.	52.9
Cc1nnc(SCC(=O)NC2(C#N)CCCCC2)n1N	/	.	/	/	/	/
CC(C)c1ccc(NC(=S)NCCc2c[nH]c3ccccc23)cc1	.	.	.	52	.	.
Cn1c(NCCN2CCCC2)nc2cc(-c3cccc(C(F)(F)F)c3)sc2c1=O	/	.	/	/	/	/
COc1ccc(-n2nnnc2C(c2cccc3ccccc23)N2CCN(C/C=C/c3ccccc3)CC2)cc1 (centres undefined)	/	.	/	/	/	/
CN(C)S(=O)(=O)N1CCN(CC(O)COc2ccc3cc(Br)ccc3c2)CC1 (centres undefined)	.	.	.	.	.	/
c1ccc(OCCNc2ccn3nc(-c4cccs4)cc3n2)cc1	/	.	/	/	/	/
SMILES	tim10-1 inh	MPTP block	Mdm2 MdmX PPI	tim23-1 inh	TIM10 inh	tim23-1 conf
CC(=O)c1c(O)c(C)c(-c2ccccc2)n(-c2ccccc2)c1=O	.	.	.	56	.	43
Cn1c(=O)c2c(SCc3cccnc3)nc(C3CC3)nc2n(C)c1=O	.	.	.	50.4	.	42.5
CC(C)c1nc(SCc2ccccn2)c2c(=O)n(C)c(=O)n(C)c2n1	.	.	.	50.3	.	48.5
CCCS(=O)(=O)Nc1ccc(Nc2c3ccccc3nc3ccccc23)c(OC)c1	/	.	/	/	/	/
C/C(=N\Nc1nc2ccccc2s1)c1cccs1	.	.	.	64	.	48
COC(=O)C[C@H]1C=C[C@H](NC(=O)C2CCOCC2)[C@@H](CO)O1	/	.	/	/	/	/
O=C(c1ccccc1Br)N1CCc2c([nH]c3ccccc23)C1	.	.	.	60.7	.	.
COc1ccc(C(=O)N2CCC2(C)C(=O)NC(C)C)c(OC)c1 (centres undefined)	/	.	/	/	/	/
O=C1NC(=Nc2ccccc2)S/C1=C\c1cccs1	.	.	.	65	.	72
Cc1cc(NC(=O)CSc2nc3sc4c(c3c(=O)n2C)CCCC4)no1	.	.	.	.	.	/
